High-throughput results: PubChem BioAssay, National Center for Advancing Translational Sciences (NCATS)
MCF10A rerep – A quantitative high throughput screen for small molecules that induce DNA re-replication in MCF 10a normal breast cells | 350,000 compounds, 2.9% hits | Potency, µM (titrated, usually from 46.1 µM), usual class: activators | MCF 10A DNA re-replication, Hoechst nuclear intensity, 48 h | AID 624296, 2012; further: nearly all actives have a fitted effect of over 50% in size
SW480 rerep – A quantitative high throughput screen for small molecules that induce DNA re-replication in SW480 colon adenocarcinoma cells. SW480 DNA re-replication, Hoechst DNA content imaging, 48 h. Potency, µM (top dose mostly 46.1 µM), hits mostly activators. 340,000 compounds, 1.8% hits. AID 624297, 2012; further: nearly all actives have a fitted effect of over 55% in size
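Readout is total intensity of Hoechst-stained nuclei, excited at 405 nm and collected at 500-530 nm. Compound treatment lasted 48 hr at 37 C in 5% CO2 before staining.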
HT1080-NT tox – qHTS for induction of synthetic lethality in tumor cells producing 2HG: qHTS for the HT-1080-NT fibrosarcoma cell line; HT-1080-NT fibrosarcoma viability, CellTiter-Glo ATP luminescence, 48 h; Potency, µM (titrated, usually from 46.1 µM), most hits filed as cytotoxic; 360,000 compounds, 1.6% hits;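 further: NT is the 2HG producing partner of a matched IDH1 knockdown line; nearly all actives have a fitted effect of over 55% in size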
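Viability of the 2HG-overproducing fibrosarcoma line after 48 hours of compound exposure at 37 degrees C was determined by luminescence with CellTiter-Glo, and concentration-effect curves were then fitted and categorized.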
KB-3-1 cytotox – qHTS assay for MDR1-selective chemotherapeutics: Primary screen using the parental adenocarcinoma cell KB-3-1. AID 1347075, 2019. KB-3-1 viability, CellTiter-Glo ATP luminescence, 72 h. Potency, µM (titrated, usually from 46.1 µM), usual class: cytotoxic. 400,000 compounds, 1.4% hits; further: nearly all actives have a fitted effect of over 60% in size
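KB-3-1 cells, DMEM (no phenol red) + 10% FBS; compound by pin transfer, 72 h, 37 °C. Readout: CellTiter-Glo luminescence after 10 min. Data normalized, curve-fitted.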
KB-V1 MDR tox – qHTS assay for MDR1-selective chemotherapeutics: Primary screen using the drug-selected MDR subline cells KB-V1; KB-V1 MDR cells viability, CellTiter-Glo, 72 h; Potency, µM (series often up to 46.1 µM), actives largely listed as cytotoxic; 400,000 compounds, 3.4% hits; further: nearly all actives have a fitted effect of over 60% in size
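Potencies derive from concentration-effect curves fitted to normalized luminescence (CellTiter-Glo) of KB-V1 cells treated for 72 h at 37 degrees C in phenol-red-free DMEM containing 10% FBS.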
HT1080 IDH1KD tx – qHTS for induction of synthetic lethality in tumor cells producing 2HG: qHTS for the HT-1080-IDH1KD cell line | HT-1080 IDH1 knockdown viability, ATP luminescence, 48 h | Potency, µM (highest dose often 46.1 µM), usual class: cytotoxic | 360,000 compounds, 2% hits
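Knockdown cells (IDH1KD HT-1080) received compounds 2 h after plating at 750 cells/well and were kept 48 h at 37 °C in 5% FBS RPMI. A CellTiter-Glo luminescence read gave % activity for curve fitting.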
Large screens that a line does not name were inactive; ! = not active in a repeat. A selection: hits, their analogues and other compounds. The true share with any hit is near 7.9%. The call rests on the fitted dose curve; in most records, active means well fitted curve in the direction sought with a large enough effect; inconclusive means small, poorly fitted or top-dose-only effect, or another doubt; inactive means no such curve, though single readings can be large; an effect the other way counts as inactive or inconclusive.

O=P(OC1CCCCC1)(OC1CCCCC1)C(O)c1cccnc1 (centres undefined)	KB-3-1 cytotox inconclusive
CCOC(=O)c1ccc(NC(=O)C(Cc2ccccc2)NS(=O)(=O)c2ccc(Br)s2)cc1 (centres undefined)	none (no result: MCF10A rerep, SW480 rerep, HT1080-NT tox, HT1080 IDH1KD tx)
COc1ccc2nc3ccccc3[n+]([O-])c2c1	none
CCOc1ccc(-n2c(SC)nc3c(c2=O)SCC3)cc1	none
CCOC(=O)C1=C(c2ccccc2)NC(=S)NC1c1cc([N+](=O)[O-])ccc1OC (centres undefined)	none
COc1ccccc1CNc1nc(NCc2ccccc2)nc2ccsc12	HT1080-NT tox 25.9µM, HT1080 IDH1KD tx 18.4µM (no result: MCF10A rerep, SW480 rerep)
c1ccc(CNc2nc(-c3ccccn3)nc3ccccc23)cc1	HT1080-NT tox inconclusive, KB-3-1 cytotox 16µM, HT1080 IDH1KD tx inconclusive
CC1(C(=O)Nc2cccc(Oc3ccccc3)c2)Cc2c(-c3ccccc3)ccnc2O1 (centres undefined)	HT1080-NT tox inconclusive, KB-3-1 cytotox inconclusive, HT1080 IDH1KD tx inconclusive (no result: MCF10A rerep, SW480 rerep)
CS(=O)(=O)c1ccc2nc(NC(=O)c3cccs3)sc2c1	HT1080-NT tox inconclusive, KB-3-1 cytotox inconclusive, KB-V1 MDR tox inconclusive, HT1080 IDH1KD tx 23.1µM
O=C(N/N=C/c1ccc(N2CCOCC2)o1)c1cccc(C(F)(F)F)c1	MCF10A rerep 21µM, SW480 rerep inconclusive
CCOc1ccccc1OCCCC(=O)Nc1nc2ccccc2[nH]1	none
CC(=O)Nc1cccc(-c2ccnc3c2CC(C)(C(=O)NCc2cccc(Cl)c2)O3)c1 (centres undefined)	HT1080-NT tox inconclusive, KB-3-1 cytotox 15µM, KB-V1 MDR tox inconclusive, HT1080 IDH1KD tx inconclusive (no result: MCF10A rerep, SW480 rerep)
CC(C)C[C@H](NC(=O)c1nc[nH]c1C(=O)N1CCN(c2ccccc2)CC1)C(=O)OCc1ccccc1	MCF10A rerep 12µM
CC(C)Cc1ccc(C(C)CC2=CCC(CN(C)C)C2=O)cc1 (centres undefined)	MCF10A rerep 6.5µM, SW480 rerep inconclusive, HT1080-NT tox inconclusive, KB-3-1 cytotox inconclusive, KB-V1 MDR tox inconclusive, HT1080 IDH1KD tx inconclusive
COc1ccc(S(=O)(=O)Cc2ccc(C(=O)N3CCN(c4cccc(C)c4)C(C)C3)o2)cc1 (centres undefined)	MCF10A rerep 6.5µM, SW480 rerep 15µM, HT1080-NT tox 2.6µM, KB-3-1 cytotox 3.3µM, HT1080 IDH1KD tx 12µM
CCC1CCCCN1c1nc(-c2ccncc2)nc2ccccc12 (centres undefined)	MCF10A rerep 23µM, SW480 rerep inconclusive, HT1080-NT tox 18µM, KB-3-1 cytotox inconclusive, KB-V1 MDR tox inconclusive, HT1080 IDH1KD tx inconclusive
c1ccc2c(c1)OCC(CNCC1COc3ccccc3O1)O2 (centres undefined)	KB-V1 MDR tox inconclusive
c1ccc2c(c1)[nH]c1c(N3CCOCC3)ncnc12	KB-V1 MDR tox inconclusive
CC(=O)Nc1cccc(-c2ccnc3c2CC(C)(C(=O)NCCc2ccccc2)O3)c1 (centres undefined)	HT1080-NT tox inconclusive, KB-3-1 cytotox 4.1µM, KB-V1 MDR tox inconclusive, HT1080 IDH1KD tx inconclusive (no result: MCF10A rerep, SW480 rerep)
Cc1ccc(N/C=C2/Sc3ccccc3NC2=O)cc1	MCF10A rerep 18.4µM, KB-V1 MDR tox inconclusive
CN1CCN(C(=O)c2ccc3c(=O)n(CCc4ccccc4)c(=S)[nH]c3c2)CC1	KB-3-1 cytotox inconclusive
N#Cc1c(-c2ccccc2)c(-c2ccccc2)n(Cc2ccco2)c1NC(=O)c1cccs1	KB-V1 MDR tox 5.62µM
CCN(CC)c1nc(N)c(C#N)c(CC#N)c1C#N	MCF10A rerep inconclusive, KB-V1 MDR tox inconclusive
CNC(=O)c1cnn2c(C)cc(C)nc12	none (no result: MCF10A rerep, SW480 rerep, HT1080-NT tox, HT1080 IDH1KD tx)
COC(=O)c1cc2oc3ccccc3c2n1Cc1nc(-c2ccccc2Cl)oc1C	KB-V1 MDR tox inconclusive (no result: MCF10A rerep, SW480 rerep, HT1080-NT tox, HT1080 IDH1KD tx)
Cc1cnc(NC(=O)CSc2nnc(Cc3ccccc3)o2)s1	MCF10A rerep inconclusive, SW480 rerep inconclusive, HT1080-NT tox 4.5µM, HT1080 IDH1KD tx 4.5µM
Cc1cc(=O)[nH]c2c1c(C)nn2C1CCOC(C)(C)C1 (centres undefined)	SW480 rerep 6.51µM
CN(C)C(CNC(=O)c1ccc(C(=O)c2ccccc2)cc1)c1ccccc1 (centres undefined)	MCF10A rerep inconclusive
Nc1nc(Nc2ccc(Cl)cc2)nc2ccccc12	KB-V1 MDR tox 18µM
O=C(Cn1ncc(Cl)c(Cl)c1=O)N1CCN(Cc2ccccc2)CC1	MCF10A rerep 4.1µM, HT1080-NT tox inconclusive, KB-3-1 cytotox inconclusive, HT1080 IDH1KD tx inconclusive
CCOc1cc2ccccc2cc1C(=O)OCC(=O)Nc1ccc(Br)cc1	none (no result: MCF10A rerep, SW480 rerep, HT1080-NT tox, HT1080 IDH1KD tx)
CCc1cccc2c(C(=O)CN3C(=O)C(=O)N(C4CCCC4)C3=O)c[nH]c12	none
CCc1cccc2c(C(=O)CN3C(=O)NC4(CCCCC4)C3=O)c[nH]c12	MCF10A rerep 13µM, KB-3-1 cytotox inconclusive, KB-V1 MDR tox inconclusive, HT1080 IDH1KD tx inconclusive
CCCc1cc(N2CCCC(C(=O)Nc3cc(Cl)ccc3OC)C2)n2ncnc2n1 (centres undefined)	KB-V1 MDR tox 13µM
CCC(C(=O)NCc1ccco1)N(C(=O)CNS(=O)(=O)c1ccccc1)C1CCCCC1 (centres undefined)	MCF10A rerep 4.11µM, KB-V1 MDR tox inconclusive
CC(=O)Nc1cccc(-c2ccnc3c2CC(C)(C(=O)Nc2cccc(Oc4ccccc4)c2)O3)c1 (centres undefined)	HT1080-NT tox inconclusive, KB-3-1 cytotox inconclusive, KB-V1 MDR tox 21µM, HT1080 IDH1KD tx inconclusive (no result: MCF10A rerep, SW480 rerep)
O=C(CN1C(=O)NC2(CCCCC2)C1=O)Oc1ccc2ccc(=O)oc2c1	MCF10A rerep inconclusive, SW480 rerep 10µM
C#CCN1C(C)=C(C(=O)OC)C(c2cccc([N+](=O)[O-])c2)C(C(=O)OCC)=C1C (centres undefined)	HT1080-NT tox inconclusive, KB-V1 MDR tox 11.6µM
Nc1ccc2c(c1)Oc1ccccc1C=C2	none
CC1(C)C(=O)Nc2ccccc2N1C(=O)Cn1ncc(Cl)c(Cl)c1=O	MCF10A rerep inconclusive, SW480 rerep 9.2µM, KB-3-1 cytotox inconclusive
